A selection: hits, their analogues and other compounds. The true share with any hit is near 3.4%.
MITF primary: blocks human microphthalmia-associated transcription factor. AlphaScreen MITF homodimerization, bead proximity signal. inhibition, % at 2.6 µM. actives 0.91% (n = 650,000). AID 1259374; in the data active = inhibition above about 50%;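 note: 0% = vehicle wells with protein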
FBW7 activator: activators of human E3 ligase FBW7; actives 0.13% (n = 650,000); normalized activity (activation), % at 26.1 µM; AlphaScreen FBW7–phospho-cyclin E peptide binding, activator screen; Q969H0; in the data active = normalized activity above about 1.9%;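 note: purified mutant Fbw7 with reduced substrate affinity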
TEAD-YAP block: TEAD-YAP interaction inhibition; HEK-TIYL cells, TEAD-Gal4/YAP UAS-luciferase luminescence; inhibition, % at 9.12 µM; actives 1.4% (n = 640,000); AID 1259422; in the data active = inhibition above about 32%;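 note: 0% = median of test compound wells and 100% = reference inhibitor wells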
GPR151 ag: activates the human receptor GPR151; actives 1% (n = 650,000); Q8TDV0; PathHunter beta-arrestin GPR151 cells, luminescence; activation, % at 11.2 µM; AID 1508602; in the data active = activation above about 4.9%;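 note: 0% = median of compound wells and 100% = cells with positive control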
Target sequence (Q8TDV0 whole entry, looked up): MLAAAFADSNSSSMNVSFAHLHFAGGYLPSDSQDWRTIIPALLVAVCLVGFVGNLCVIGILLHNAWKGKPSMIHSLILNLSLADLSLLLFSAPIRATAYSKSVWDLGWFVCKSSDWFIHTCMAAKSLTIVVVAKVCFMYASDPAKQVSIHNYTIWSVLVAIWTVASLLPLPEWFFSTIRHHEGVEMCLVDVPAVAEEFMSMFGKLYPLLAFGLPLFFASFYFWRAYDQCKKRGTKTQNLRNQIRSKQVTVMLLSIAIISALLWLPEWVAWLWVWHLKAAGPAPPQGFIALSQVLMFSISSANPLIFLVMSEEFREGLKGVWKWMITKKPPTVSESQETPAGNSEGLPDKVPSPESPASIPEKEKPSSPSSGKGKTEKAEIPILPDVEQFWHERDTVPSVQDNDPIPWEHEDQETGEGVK
GPR151 conf act: human GPR151 activation, confirmation screen; shares compounds with GPR151 ag; GPR151 PathHunter beta-arrestin cells, luminescence, 90 min; % of EA-reagent control over plate median; activation, % at 11.2 µM; 6,700 tested, under 10 active; AID 1508609;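 active = mean percent activation across replicates above the confirmation screen cutoff of 4.91%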
GPR119 counter: counter-screen for GPR151 activators: effect on human GPR119 | shares compounds with GPR151 ag | GPR119 PathHunter beta-arrestin cells, luminescence, 90 min; 0 = compound-well median, 100 = enzyme-acceptor control | activation, % at 11.2 µM | actives 0.3% (n = 6,700) | AID 1508611;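 active = mean percent activation in the counterscreen above 29.09%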;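 note: counterscreen on off-target GPR119 to flag nonselective hits from the GPR151 activator screen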
Starred values were filed as active, the others as inactive.

For COc1ccc(C2C(C(C)=O)=C(C)N=c3s/c(=C\c4cccnc4)c(=O)n32)c(OC)c1 (configuration not stated) the results were MITF primary 10.5, FBW7 activator 0.2, TEAD-YAP block -0.9, GPR151 ag 7.1*, GPR151 conf act -0.7 and GPR119 counter 4.4.
Cc1ccc(N(C(=O)CCc2ccccc2)C2C=CS(=O)(=O)C2)cc1C (configuration not stated) was read as MITF primary -0.2, FBW7 activator -0.1, TEAD-YAP block 8.7, GPR151 ag 5.4*, GPR151 conf act 0.1 and GPR119 counter 2.6.
Screening Cc1cc(Nc2ccc(N3CCOCC3)cc2)nc(Nc2nccc3ccccc23)n1 returned MITF primary 9.8, FBW7 activator -0.3, TEAD-YAP block 81.0*, GPR151 ag 5.3*, GPR151 conf act 1.1 and GPR119 counter 22.9.
Screening COc1ccc(S(=O)(=O)N2CCN(CCO)CC2)cc1 returned MITF primary -9.3, FBW7 activator 0.1, TEAD-YAP block -2.6 and GPR151 ag -1.2.
Screening CC(CC(=O)Nc1ccc(F)cc1Cl)S(=O)(=O)c1ccc2c(c1)OCC(=O)N2 (configuration not stated) returned MITF primary 11.5, FBW7 activator 0.1, TEAD-YAP block 1.0, GPR151 ag 7.7*, GPR151 conf act 0.4 and GPR119 counter -8.8.
`CCN(CCO)c1cc(NC(C)C)c2c3c(onc13)-c1ccccc1C2=O` gave MITF primary 24.4, FBW7 activator -0.3, TEAD-YAP block 11.6, GPR151 ag 7.1*, GPR151 conf act 0.9 and GPR119 counter 13.3.
Screening Cc1ccc(-c2nnc(SCC(=O)Nc3ccccc3N3CCOCC3)o2)cc1 returned MITF primary 11.9, FBW7 activator 0.1, TEAD-YAP block -6.2, GPR151 ag 5.1*, GPR151 conf act 0.4 and GPR119 counter 2.2.
`O=C(NCCc1ccccc1)c1ccc(Br)cc1` gave MITF primary -23.0, FBW7 activator -0.1, TEAD-YAP block 14.4 and GPR151 ag -3.5.
For O=[N+]([O-])c1c(Nc2ccc(Br)cc2F)ccc2nonc12 the results were MITF primary 7.5, FBW7 activator -0.1, TEAD-YAP block 15.6, GPR151 ag 5.0*, GPR151 conf act 0.1 and GPR119 counter -6.9.
Screening O=C(NNc1ccccc1)C(=O)NNS(=O)(=O)c1ccc(F)cc1 returned MITF primary 20.6, FBW7 activator 1.3, TEAD-YAP block 11.9 and GPR151 ag -1.0.
COc1ccccc1OCCCCOc1ccc(C=O)cc1 was read as MITF primary 1.1, FBW7 activator 0.4, TEAD-YAP block 11.1 and GPR151 ag 1.8.
For COc1ccc(Cl)cc1N(C)C(=O)Cc1c(C(=O)O)n(C)c2ccccc12 the results were MITF primary 5.3, FBW7 activator 0.4, TEAD-YAP block 3.1 and GPR151 ag -0.5.
For O=C(Cc1ccc(Br)cc1)Nc1ncc([N+](=O)[O-])s1 the results were MITF primary 4.4, FBW7 activator -0.2, TEAD-YAP block -20.1 and GPR151 ag -4.9.
Screening Cc1ccccc1C(=O)Nc1sc2c(c1C(=O)NC(C)c1ccccc1)CCCCC2 (configuration not stated) returned MITF primary -7.5, FBW7 activator 0.1, TEAD-YAP block 5.4 and GPR151 ag -0.8.
Screening COc1cc(C(=O)Nc2cc(C(=O)Nc3ccccc3SC)ccc2N2CC3CC(C2)c2cccc(=O)n2C3)cc(OC)c1OC (configuration not stated) returned MITF primary 11.9, FBW7 activator 0.0, TEAD-YAP block -12.1 and GPR151 ag 0.7.
For Oc1ccc(Br)cc1-c1nnc2ccc3ccccc3n12 the results were MITF primary 15.4, FBW7 activator 0.1, TEAD-YAP block 5.6, GPR151 ag 10.2*, GPR151 conf act 0.0 and GPR119 counter 14.4.
Screening Cc1ccc(C(NC(=O)COc2ccccc2)c2cc(Cl)c3cccnc3c2O)cc1 (configuration not stated) returned MITF primary 12.2, FBW7 activator -0.1, TEAD-YAP block 18.8 and GPR151 ag -0.3.
For CCOc1ccc(NC(=O)CSc2nc3n[nH]c(C)c3c(=N)n2-c2ccc(OCC)cc2)cc1 the results were MITF primary 1.3, FBW7 activator -0.2, TEAD-YAP block 29.9 and GPR151 ag -1.3.
`CCc1ccccc1NC(=O)Cn1cnc([N+](=O)[O-])n1` gave MITF primary 4.0, FBW7 activator -0.1, TEAD-YAP block 5.4 and GPR151 ag 0.9.
Screening Cc1ccc(C(=O)N2CCN(C=O)CC2)c(Cl)c1 returned MITF primary 16.2, FBW7 activator 0.4, TEAD-YAP block 4.0, GPR151 ag 6.5*, GPR151 conf act -0.1 and GPR119 counter -4.3.
